According to the supplement of paper PMC4840960:
± gives the standard deviation of the averaged measurements.

Experiments:
[1] = test system: E18 rat cortical neuron-glia co-culture; experiment: fiber score / MBP score (myelination specific beyond OL differentiation) (ratio); higher = more myelination-specific MBP alignment; details: treatment time: 8 days (DIV5-DIV13)
Method in brief: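 The measure is the ratio of fiber score to MBP score, where fiber score is continuous MBP fiber length per Olig2+ nucleus and MBP score is thresholded MBP area × intensity per Olig2+ nucleus. Primary E18 rat cortical co-cultures received library compounds at 1 or 5 µM in myelination medium from DIV5 to DIV13, then were fixed in 4 % paraformaldehyde and stained for MBP, Olig2 and DAPI before analysis of four 10X fields per well in duplicate wells.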

[2] = test system: E18 rat cortical neuron-glia co-culture; experiment: myelination (MBP fiber length per Olig2+ nucleus), % of 1 µM DAPT response (DMSO = 0) (% of DAPT); higher = more myelination, active = 50 or more; details: treatment time: 8 days (DIV5-DIV13)
Method in brief: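 The myelination value was the continuous straight MBP fiber length per Olig2+ nucleus, scaled between 0.1 % DMSO (0) and a 1 µM positive control (100). It was measured in primary E18 rat cortical co-cultures treated with library compounds at 1 or 5 µM in myelination medium from DIV5 through DIV13. Cells were fixed in 4 % paraformaldehyde and stained for MBP, Olig2 and DAPI, and four 10X fields per well were imaged in duplicate wells.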

| SMILES | fiber score / MBP score ([1]; 1 µM) | fiber score / MBP score ([1]; 5 µM) | myelination ([2]; 1 µM) | myelination ([2]; 5 µM) |
| --- | --- | --- | --- | --- |
| CCN(CC)C(=O)C1(c2ccccc2)CC1CN (stereo unspecified) [Milnacipran] | 0.697 | 0.817 | -8.81 (inactive) | -7.54 (inactive) |
| O=C(O)c1cc(-c2ccc(F)cc2F)ccc1O [Diflunisal] | 0.772 | 1.08 | -4.48 (inactive) | 6.86 (inactive) |
| Cc1ccc(S(=O)(=O)NC(=O)NN2CCCCCC2)cc1 [Tolazamide] | 0.701 | 0.729 | -15.6 (inactive) | -16.8 (inactive) |
| COc1cc(/C=C/c2ccc(O)cc2)cc(OC)c1 [Pterostilbene] | 0.637 | 0.668 | -13.8 (inactive) | -12.2 (inactive) |
| CCCNC(=O)NS(=O)(=O)c1ccc(Cl)cc1 [Chlorpropamide] | 0.614 | 1.05 | -30.5 (inactive) | -5.62 (inactive) |
| CCCc1nc2c(C)cc(-c3nc4ccccc4n3C)cc2n1Cc1ccc(-c2ccccc2C(=O)O)cc1 [Telmisartan] | 0.729 | 0.799 | -7.37 (inactive) | 2.94 (inactive) |
| C[C@]12C=CC(=O)C=C1CC[C@@H]1[C@@H]2C(=O)C[C@@]2(C)[C@H]1CC[C@]2(O)C(=O)CO [Prednisone] | 0.839 | 0.736 | -13.2 (inactive) | -10.1 (inactive) |
| Nc1nc(F)nc2c1ncn2[C@@H]1O[C@H](CO)[C@@H](O)[C@@H]1O [Fludarabine] | 0.675 | 0.885 | -29.4 (inactive) | 34.3 (inactive) |
| CC(=O)OCC(=O)[C@@]1(O)CC[C@H]2[C@@H]3CCC4=CC(=O)CC[C@]4(C)[C@H]3C(=O)C[C@@]21C [Cortisone acetate] | 0.82 | 0.732 | -45.2 (inactive) | -20.1 (inactive) |
| O=C(O)/C=C/c1ccc(Cn2ccnc2)cc1 [Ozagrel] | 0.768 | 1.11 | -6.75 (inactive) | -0.768 (inactive) |
| CCn1cc(C(=O)O)c(=O)c2cc(F)c(N3CCNCC3)cc21 [Norfloxacin] | 0.701 | 0.729 | -19.9 (inactive) | -11.1 (inactive) |
| O=C1CN(/N=C/c2ccc([N+](=O)[O-])o2)C(=O)N1 [Nitrofurantoin] | 0.819 | 1.79 | -1.03 (inactive) | 44 (inactive) |
| CC(=O)O[C@]1(C(C)=O)CC[C@H]2[C@@H]3C=C(C)C4=CC(=O)CC[C@]4(C)[C@H]3CC[C@@]21C [Megestrol acetate] | 0.588 | 0.795 | -33.5 (inactive) | -31.3 (inactive) |
| Cc1onc(-c2c(Cl)cccc2Cl)c1C(=O)N[C@@H]1C(=O)N2[C@@H]1SC(C)(C)[C@@H]2C(=O)O [Dicloxacillin] | 1.04 | 0.655 | 5.21 (inactive) | -8.6 (inactive) |
| CC(=O)OCC[N+](C)(C)C [Acetylcholine] | 0.236 | 0.34 | -17.4 (inactive) | -15.1 (inactive) |
| CO[C@H]1/C=C/O[C@@]2(C)Oc3c(C)c(O)c4c(c3C2=O)C2=NC3(CCN(CC(C)C)CC3)NC2=C(NC(=O)/C(C)=C\C=C\[C@H](C)[C@H](O)[C@@H](C)[C@@H](O)[C@@H](C)[C@H](OC(C)=O)[C@@H]1C)C4=O [Rifabutin] | 0.967 ± 0.41 | 0.734 ± 0.12 | -2.92 (inactive) | -11.2 (inactive) |
| c1ccc2c(CC3=NCCN3)cccc2c1 [Naphazoline] | 1.1 | 1.06 | 13.7 (inactive) | 14 (inactive) |
| CS(N)(=O)=O [Methanesulfonamide] | 0.63 | 0.693 | -10.9 (inactive) | -10.7 (inactive) |
| Cc1noc(NS(=O)(=O)c2ccc(N)cc2)c1C [Sulfisoxazole] | 0.958 | 0.834 | -3.97 (inactive) | -6.9 (inactive) |
| CCN1CC(CCN2CCOCC2)C(c2ccccc2)(c2ccccc2)C1=O (stereo unspecified) [Doxapram] | 0.83 | 0.769 | -10.9 (inactive) | -11 (inactive) |
| COCC1=C(C(=O)OC(C)OC(=O)OC(C)C)N2C(=O)[C@@H](NC(=O)/C(=N\OC)c3csc(N)n3)[C@H]2SC1 (stereo partly specified) [Cefpodoxime proxetil] | 0.721 | 0.866 | -20.2 (inactive) | -4.97 (inactive) |
| COc1ccccc1OCCNCC(O)COc1cccc2[nH]c3ccccc3c12 (stereo unspecified) [Carvedilol] | 0.762 | 0.794 | -38.4 (inactive) | -16.8 (inactive) |
| CC(C)c1nc(CN(C)C(=O)N[C@H](C(=O)N[C@@H](Cc2ccccc2)C[C@H](O)[C@H](Cc2ccccc2)NC(=O)OCc2cncs2)C(C)C)cs1 [Ritonavir] | 0.549 | 0.623 | -20.5 (inactive) | -13.2 (inactive) |
| COc1ccc(-c2cc(=O)c3c(OC)c(OC)c(OC)c(OC)c3o2)cc1OC [Nobiletin] | 1.28 | 1.16 | -36.3 (inactive) | -46.5 (inactive) |
| CN(C)CCCC1(c2ccc(F)cc2)OCc2cc(C#N)ccc21 (stereo unspecified) [Citalopram] | 0.773 ± 0.29 | 0.571 ± 0.19 | -18.2 (inactive) | -19 (inactive) |

| SMILES | fiber score / MBP score ([1]; 1 µM) | fiber score / MBP score ([1]; 5 µM) | myelination ([2]; 1 µM) | myelination ([2]; 5 µM) |
| --- | --- | --- | --- | --- |
| CN(C)[C@@H]1C(O)=C(C(N)=O)C(=O)[C@@]2(O)C(O)=C3C(=O)c4c(O)cccc4C[C@H]3C[C@@H]12 [Sancycline] | 0.961 | 0.714 | -12.5 (inactive) | -15 (inactive) |
| OC(CCN1CCCCC1)(c1ccccc1)C1CCCCC1 (stereo unspecified) [Trihexyphenidyl] | 0.616 | 0.486 | -12.2 (inactive) | -15.2 (inactive) |
| COC(=O)C1=C(C)NC(C)=C(C(=O)OCCN(C)Cc2ccccc2)C1c1cccc([N+](=O)[O-])c1 (stereo unspecified) [Nicardipine] | 0.629 | 0.824 | -8.17 (inactive) | -21.2 (inactive) |
| CO[C@@]1(NC(=O)Cc2cccs2)C(=O)N2C(C(=O)O)=C(COC(N)=O)CS[C@@H]21 [Cefoxitin] | 0.901 | 0.686 | -5.64 (inactive) | -13.8 (inactive) |
| COc1cc(Cc2cnc(N)nc2N)cc(OC)c1OC [Trimethoprim] | 0.828 | 1.18 | -9.76 (inactive) | 5.27 (inactive) |
| CCc1cc(C(N)=S)ccn1 [Ethionamide] | 0.983 | 1.1 | -1.99 (inactive) | 3.35 (inactive) |
| C[C@@H]1C[C@H]2[C@@H]3CCC4=CC(=O)C=C[C@]4(C)[C@@]3(F)[C@@H](O)C[C@]2(C)[C@H]1C(=O)CO [Desoximetasone] | 0.95 | 0.758 | 7.66 (inactive) | -8.43 (inactive) |
| Cc1[nH]cnc1CN1CCc2c(c3ccccc3n2C)C1=O [Alosetron] | 0.768 | 0.974 | -18.2 (inactive) | -2.39 (inactive) |
| CC(C)NCC(O)COc1ccc(COCCOC(C)C)cc1 (stereo unspecified) [Bisoprolol] | 0.546 | 0.728 | -58.3 (inactive) | -38.2 (inactive) |
| CC(C)(C)NC[C@H](O)COc1nsnc1N1CCOCC1 [Timolol] | 0.869 | 1.02 | -4.47 (inactive) | -1.56 (inactive) |
| Cc1cccc(C)c1OCC(C)N (stereo unspecified) [Mexiletine] | 0.887 | 0.965 | 8.19 (inactive) | 8.07 (inactive) |
| C=CC[C@@H]1/C=C(\C)C[C@H](C)C[C@H](OC)[C@H]2O[C@@](O)(C(=O)C(=O)N3CCCC[C@H]3C(=O)O[C@H](/C(C)=C/[C@@H]3CC[C@@H](O)[C@H](OC)C3)[C@H](C)[C@@H](O)CC1=O)[C@H](C)C[C@@H]2OC [Tacrolimus] | 0.687 | 0.587 | -24.6 (inactive) | -22.8 (inactive) |
| NCc1ccc(S(N)(=O)=O)cc1 [Mafenide] | 1.07 | 0.912 | 6.37 (inactive) | 3.49 (inactive) |
| COc1cc2nc(N(C)CCCNC(=O)C3CCCO3)nc(N)c2cc1OC (stereo unspecified) [Alfuzosin] | 0.472 | 0.636 | -57.9 (inactive) | -36.4 (inactive) |
| CC(CN1c2ccccc2Sc2ccccc21)N(C)C (stereo unspecified) [Promethazine] | 0.678 | 0.931 | -18.8 (inactive) | -4.26 (inactive) |
| O=C1[C@H]2CCCC[C@H]2C(=O)N1CCCCN1CCN(c2nsc3ccccc23)CC1 [Perospirone] | 0.291 | 0.198 | -33.9 (inactive) | -34.5 (inactive) |
| COc1cc2nc(N3CCN(C(=O)C4CCCO4)CC3)nc(N)c2cc1OC (stereo unspecified) [Terazosin] | 1.2 ± 0.17 | 1.08 ± 0.41 | 11.7 (inactive) | 2.09 (inactive) |
| O=C1CCC(N2C(=O)c3ccccc3C2=O)C(=O)N1 (stereo unspecified) [Thalidomide] | 1.07 | 1.14 | 1.07 (inactive) | 4.71 (inactive) |
| CCN1CCN(C(=O)N[C@@H](C(=O)N[C@@H]2C(=O)N3[C@@H]2SC(C)(C)[C@@H]3C(=O)O)c2ccccc2)C(=O)C1=O [Piperacillin] | 0.703 | 0.948 | -13.4 (inactive) | 5.13 (inactive) |
| Cc1c(O)cccc1C(=O)N[C@@H](CSc1ccccc1)[C@H](O)CN1C[C@H]2CCCC[C@H]2C[C@H]1C(=O)NC(C)(C)C [Nelfinavir] | 0.779 | 0.634 | -42.1 (inactive) | -44.3 (inactive) |
| CN(C)CCCN1c2ccccc2CCc2ccccc21 [Imipramine] | 0.817 | 0.517 | -3.36 (inactive) | -6.74 (inactive) |
| CS(=O)(=O)OCCCCOS(C)(=O)=O [Busulfan] | 0.646 | 1.46 | -6.35 (inactive) | 46.7 (inactive) |
| O=C1CC2(CCCC2)CC(=O)N1CCNCC1COc2ccccc2O1 (stereo unspecified) [Binospirone] | 0.768 | 0.49 | -14.3 (inactive) | -17.9 (inactive) |
| CCCC(=O)O[C@]1(C(=O)COC(=O)CC)CC[C@H]2[C@@H]3CCC4=CC(=O)CC[C@]4(C)[C@H]3[C@@H](O)C[C@@]21C [Hydrocortisone buteprate] | 1.04 | 1.22 | 5.43 (inactive) | 12.1 (inactive) |
